{"source": "PubChem BioAssay AID2590", "about": "(National Center for Advancing Translational Sciences (NCATS), 2010)", "note": "Values joined by “and” are separate entries in the source; they are usually repeats but may differ in a detail not shown here. Equal entries are not always repeated. Records with an inconclusive call do not appear. Active and inactive are the calls of the source. Calls come from the whole dose curve; as a rule, active = well fitted curve in the direction sought with a large enough effect; inconclusive = small, poorly fitted or top-dose-only effect, or another doubt; inactive = no such curve, though single readings can be large or run the other way. Potency is the fitted concentration of half-maximal effect.", "data": [{"molecular_target": "Lysosomal acid glucosylceramidase (Homo sapiens) (UniProt P04062)", "sequence (P04062 whole entry N409S)": "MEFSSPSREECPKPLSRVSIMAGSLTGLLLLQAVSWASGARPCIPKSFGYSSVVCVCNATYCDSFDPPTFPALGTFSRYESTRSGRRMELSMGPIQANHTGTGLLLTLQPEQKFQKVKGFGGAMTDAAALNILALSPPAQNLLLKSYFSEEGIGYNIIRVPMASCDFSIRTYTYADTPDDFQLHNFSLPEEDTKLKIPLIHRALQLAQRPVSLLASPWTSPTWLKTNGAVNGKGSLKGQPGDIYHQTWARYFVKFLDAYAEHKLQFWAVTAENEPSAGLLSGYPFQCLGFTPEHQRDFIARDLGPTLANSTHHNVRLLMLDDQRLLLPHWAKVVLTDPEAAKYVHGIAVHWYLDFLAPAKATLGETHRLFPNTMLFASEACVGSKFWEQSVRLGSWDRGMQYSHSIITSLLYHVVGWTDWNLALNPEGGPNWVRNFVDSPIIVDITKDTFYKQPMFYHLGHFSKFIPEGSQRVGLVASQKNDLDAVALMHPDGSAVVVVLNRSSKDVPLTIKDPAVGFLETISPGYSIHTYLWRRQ", "assay": "qHTS Assay for Inhibitors and Activators of N370S glucocerebrosidase as a Potential Chaperone Treatment of Gaucher Disease: Primary Screen Confirmation;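 for Potency: enzyme source is Gaucher patient spleen homogenate not purified recombinant protein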;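 for activity change, negative = inhibition: 0% = enzyme with DMSO and -100% = no enzyme basal signal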", "conditions": "N370S glucocerebrosidase enzyme activity, fluorogenic substrate; series mostly up to 54 µM; activity change, negative = inhibition: at the top concentration", "in_short": "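Patient-spleen homogenate carrying N370S GC (27 ug) in pH 5.0 citrate buffer with 0.01% Tween-20, 1 mM 4-methylumbelliferyl-beta-glucoside, 40 min at 37C; fluorescence 365/440 nm after NaOH/glycine stop; AC50 from Hill fits.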", "values": [{"compound": "O=C(Nc1cnn(Cc2ccc(F)cc2)c1)c1cnn2c(C(F)F)cc(-c3ccccc3)nc12", "activity change, negative = inhibition": "42.8% (inactive)"}, {"compound": "Cc1ccc(S(=O)(=O)C2CCN(c3nc(-c4cccs4)nc4ccccc34)CC2)cc1", "Potency": "8.19 µM (active)"}, {"compound": "CC1(C)CCc2cc(S(=O)(=O)N3CCN(c4nc(-c5cccs5)nc5ccccc45)CC3)ccc2O1", "Potency": "1.13 µM (active)"}, {"compound": "Cc1cc(C)cc(N(CC(=O)Nc2ccc(Br)cc2)S(=O)(=O)c2c(C)[nH]c(=O)[nH]c2=O)c1", "Potency": "2.06 µM (active)"}, {"compound": "O=S(=O)(c1ccc2c(c1)OCCO2)N1CCN(c2nc(-c3cccs3)nc3ccccc23)CC1", "Potency": "410 nM (active) and 450 nM (active)"}, {"compound": "Cc1ccc(S(=O)(=O)N2CCN(c3nc(-c4ncco4)nc4ccccc34)CC2)cc1", "Potency": "9.02 µM (active)"}, {"compound": "Cc1nc2nc(-c3ccccc3)cn2nc1C", "activity change, negative = inhibition": "8.02% (inactive)"}, {"compound": "S=C(NCCCc1cnc[nH]1)NCCCN(Cc1ccc(Cl)c(Cl)c1)c1ccccn1", "Potency": "7.29 µM (active)"}, {"compound": "Cc1ccc(Nc2cc(C)nc(-c3ccccc3)n2)cc1", "Potency": "4.11 µM (active)"}, {"compound": "CCC1CN(S(=O)(=O)c2ccc3c(c2)NC(=O)CC(=O)N3)c2cc(Cl)ccc2O1", "note": "(centres undefined)", "Potency": "2.91 µM (active)"}, {"compound": "COc1cccc(S(=O)(=O)N2CCN(c3nc(-c4cccs4)nc4ccccc34)CC2)c1", "Potency": "0.819 µM (active)"}, {"compound": "CCOc1ccc(N(CC(=O)NC2CCCCCC2)S(=O)(=O)c2c(C)[nH]c(=O)[nH]c2=O)cc1", "Potency": "7.94 µM (active)"}, {"compound": "CS(=O)(=O)N1CCN(c2nc(-c3cccs3)nc3ccccc23)CC1", "Potency": "11.4 µM (active)"}, {"compound": "O=S(=O)(c1cccc(Br)c1)N1CCN(c2nc(-c3cccs3)nc3ccccc23)CC1", "Potency": "2.53 µM (active)"}, {"compound": "O=S(=O)(c1ccsc1)N1CCN(c2nc(-c3cccs3)nc3ccccc23)CC1", "Potency": "1.03 µM (active)"}, {"compound": "O=S(=O)(/C=C/c1ccccc1)N1CCN(c2nc(-c3ccccc3)nc3ccccc23)CC1", "Potency": "11.6 µM (active)"}, {"compound": "COc1ccc(S(=O)(=O)N2CCN(c3nc(-c4cccs4)nc4ccccc34)CC2)cc1OC", "Potency": "1.16 µM (active)"}, {"compound": "O=S(=O)(c1ccccc1Br)N1CCN(c2nc(-c3cccs3)nc3ccccc23)CC1", "Potency": "1.3 µM (active)"}, {"compound": "CC(=O)c1ccccc1S(=O)(=O)N1CCN(c2nc(-c3cccs3)nc3ccccc23)CC1", "Potency": "3.26 µM (active)"}, {"compound": "Cc1ccc(S(=O)(=O)N2CCN(c3nc(-c4cccs4)nc4ccccc34)CC2)cc1", "Potency": "259 nM (active) and 730 nM (active) and 366 nM (active)"}, {"compound": "CCN(Cc1ccccc1)c1ccc(Br)cn1", "activity change, negative = inhibition": "-10.6% (inactive)"}, {"compound": "O=S(=O)(c1cccc2ccccc12)N1CCN(c2nc(-c3cccs3)nc3ccccc23)CC1", "Potency": "0.819 µM (active)"}, {"compound": "CCOC(=O)c1ccc(Nc2cc(C)nc(-c3ccccc3)n2)cc1", "Potency": "10.3 µM (active)"}, {"compound": "O=S(=O)(c1cnc2ccccc2c1)N1CCN(c2nc(-c3cccs3)nc3ccccc23)CC1", "Potency": "0.897 µM (active)"}, {"compound": "CCCCN(Cc1ccc(Cl)c(Cl)c1)c1ccc(Br)cn1", "activity change, negative = inhibition": "-6.38% (inactive)"}, {"compound": "O=S(=O)(c1ccc(Br)cc1)N1CCN(c2nc(-c3cccs3)nc3ccccc23)CC1", "Potency": "1.3 µM (active)"}, {"compound": "C#CCOCCOCCOCCNc1nc(N2CCN(C(=O)CCCCCCCCCCNC(=O)[C@H](CCCCN)n3cc(CCCC(=O)O)nn3)CC2)nc(N2CCN(C(=O)CCCCCCCCCCNC(=O)[C@H](CCCN=C(N)N)n3cc(C[C@@H](C)CC)nn3)CC2)n1", "Potency": "8.19 µM (active)"}, {"compound": "O=S(=O)(c1ccc2c(c1)CCCC2)N1CCN(c2nc(-c3cccs3)nc3ccccc23)CC1", "Potency": "0.713 µM (active)"}, {"compound": "CC(C)(C)C(=O)OCCNc1nc(-c2cccs2)nc2ccccc12", "Potency": "1.46 µM (active)"}]}]}
